CYP2C9 inh: blockers of cytochrome P450 2C9 activity – biochemical, luminescence, ADME assay, primary screen. P11712. CYP2C9 Supersomes, luciferin-H conversion. inhibition, % at 5 µM. 96,000 tested, 20% active. AID 777, 2007;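 active = blocking of liver enzyme CYP2C9 beyond about 50% at 5 µM, limit read from the data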
CYP2C19 inh: blockers of cytochrome P450 2C19 activity – biochemical, luminescence, ADME assay, primary screen. P33261. CYP2C19 Supersomes, luciferin-H EGE luminescence, 30 min. inhibition, % at 5 µM. 96,000 tested, 21% active. AID 778, 2007;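 active = CYP2C19 inhibition above a set limit at 5 µM in the primary screen, cut at about 50% in these data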;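 note: plate controls were negative control wells for no effect and 2.5 mM tranylcypromine positive control for full effect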
CYP2C9 act: human CYP2C9 activators, primary screen, biochemical, luminescence; Cytochrome P450 2C9 (Homo sapiens), P11712; recombinant CYP2C9, luciferin-H conversion; stronger effect = higher value; factor 1 = untreated enzyme, 0 = blocked; activation factor at 5 µM; 96,000 tested, 1.4% active; AID 1024, 2008;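 active = activation factor of 2 or more for CYP2C9 at a 5 µM dose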;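 note: 0 = sulfaphenazole-blocked wells and 1 = vehicle-only wells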
Cav3 T inh: Cav3.2 calcium influx blockers – cell-based, Fluo-4 calcium fluorescence, FDSS, MLSMR library, primary screen; Cav3.2-expressing cells; stronger effect = lower value; 100,000 tested, 4% active; Voltage-dependent T-type calcium channel subunit alpha-1H (Homo sapiens), O95180; B-score at 10 µM;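 active = single-dose well whose peak fluorescence ratio is a statistical outlier from its plate by either plate-standardised score or position-corrected B-score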
CYP2C19 act: human CYP2C19 activators, primary screen, biochemical, luminescence; Cytochrome P450 2C19 (Homo sapiens), P33261; recombinant CYP2C19, luciferin-H EGE luminescence; stronger effect = higher value; 0 = fully inhibited enzyme, 1 = untreated enzyme; activation factor at 5 µM; 96,000 tested, under 10 active; AID 1025, 2008;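 active = activation factor of at least 2 at 5 µM in the primary screen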;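 note: 0 = wells with 2.5 mM tranylcypromine and 1 = vehicle-only wells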
* marks the source's active call; other numbers are inactive results; · = no result shown. Shown are actives, neighbours in structure and some others; about 27% of the full set was active somewhere.

SMILES	CYP2C9 inh	CYP2C19 inh	CYP2C9 act	Cav3 T inh	CYP2C19 act
O=C(NC1CCCc2ccccc21)C1CCN(S(=O)(=O)c2cccc3nsnc23)CC1 (stereo unspecified)	-2.9	8.4	1	·	0.9
CCOC(=O)N1CCN(C(=O)c2ccc3c(=O)n(CCc4ccccc4)c(=O)[nH]c3c2)CC1	16.8	48.6	0.8	1.04	0.5
CC(C)(C)n1nnnc1C(c1cccs1)N(Cc1cccnc1)Cc1ccco1 (stereo unspecified)	82.6*	85.5*	0.2	-4.02	0.1
O=C(Nc1ccc(-c2nc3ccccc3[nH]2)cc1)c1ccco1	39.0	66.4*	0.6	1.34	0.3
Cn1nccc1/C=C(/C#N)S(=O)(=O)c1ccccc1	18.2	29.6	0.8	1.36	0.7
CCOc1ccc(NC(=O)C23CC4CC(C2)CC(c2ccccc2)(C4)C3)cc1	23.4	37.8	0.8	-1.87*	0.6
O=C(COC(=O)C1=COCCO1)Nc1ccc(Oc2ccccc2)cc1	89.8*	82.2*	0.1	-0.176	0.2
CCc1nc2ccccc2c(C(=O)OCC(=O)Nc2cccc(S(=O)(=O)N3CCOCC3)c2)c1C	2.7	23.6	1	-1.36	0.8
Cc1ccc(S(=O)(=O)/C(C#N)=C/c2c(N3CCN(C)CC3)nc3ccccn3c2=O)cc1	80.7*	16.9	0.2	2.3	0.8
CC(=O)C1=C(C)Nc2ncnn2C1c1ccc(Cl)cc1 (stereo unspecified)	59.3*	63.8*	0.4	0.105	0.4
CS(=O)(=O)N(CC(=O)N1CCCCCC1)c1ccc(Br)cc1	36.7	76.8*	0.6	0.687	0.2
Cc1ccnc(NS(=O)(=O)c2cccs2)c1	-14.9	-7.5	1.1	-0.527	1.1
COc1cccc(C2=CC(=O)CC(c3ccco3)C2)c1 (stereo unspecified)	·	·	·	-0.36	·
CCCCC(=O)Nc1ccc(NC(=O)CC)cc1OC	40.0	9.5	0.6	·	0.9
CCC(CC)c1nnc(NC(=O)c2ccc(N3CCCC3=O)cc2)s1	3.6	-11.1	1	0.329	1.1
COc1cccc(-c2ccc(=O)n(CC(=O)Nc3cc4c(cc3NC(C)=O)OCCO4)n2)c1	38.5	68.8*	0.6	0.795	0.3
C=CCOC(=O)C1=C(C)NC(SC)=C(C#N)C1c1ccc(OCC)cc1 (stereo unspecified)	93.4*	86.0*	0.1	-3.41	0.1
Cc1nc2ccc(-c3ccccc3)cc2o1	1.1	8.9	1	0.463	0.9
CC(C)c1nc(NCCN2CCOCC2)c(C#N)c2c1COC(C)(C)C2	45.1	14.7	0.5	0.377	0.9
COc1ccc(NC(=O)CCc2c(C)nc3nc(C)nn3c2C)cc1	0.0	-4.5	1	0.344	1
Cc1ccc(NC(=O)CN2CCC(C(=O)c3ccc4c(c3)OCCO4)CC2)cc1	48.9	84.8*	0.5	-2.83	0.2
CCc1ccc(CNC(=O)C(=O)NCCc2ccc(OC)c(OC)c2)cc1	·	·	·	-5.31*	·
NC(=O)c1ccc(-c2ccc(Br)cc2)o1	46.3	51.3*	0.5	-0.00166	0.5
O=C(Nc1ccc(F)cc1F)c1sccc1SCc1cccc(C(F)(F)F)c1	57.9*	26.4	0.4	·	0.7
Fc1ccc(CSc2nncn2NCc2ccccc2)cc1	·	·	·	0.435	·
SMILES	CYP2C9 inh	CYP2C19 inh	CYP2C9 act	Cav3 T inh	CYP2C19 act
Cc1ccc2c(c1)C(=O)CCN2	-14.1	-0.4	1.1	0.177	1
COCCn1nnnc1C(c1cc2ccc(C)cc2[nH]c1=O)N(Cc1ccco1)Cc1cccs1 (stereo unspecified)	69.7*	47.4	0.3	-1.97	0.5
Cc1ccccc1-n1c(SCC(=O)Nc2ccc3c(c2)OCO3)nnc1-c1ccccn1	·	·	·	-1.34	·
CCCCOc1ccc(-c2nnn(CC(=O)NCCc3c[nH]c4ccccc34)n2)cc1	49.4	9.5	0.5	-0.751	0.9
Cc1onc(-c2c(F)cccc2Cl)c1C(=O)Nc1nc2ccccc2[nH]1	93.3*	56.8*	0.1	-0.349	0.4
C[C@H]1CCC[C@@]2(O[C@H](CCO)C[C@H](O)[C@H]2O)O1	·	·	·	0.545	·
Cc1ccc(OCCSc2cc(C)nc(N)n2)cc1	24.7	72.1*	0.8	-3.1	0.3
O=C(COC(=O)c1ccccn1)Nc1nccs1	20.8	5.8	0.8	0.393	0.9
COc1cc(CNc2ccc3c(c2)CCC3)cc(OC)c1O	-3.2	31.8	1	-0.355	0.7
COc1ccc(S(=O)(=O)N(C)CC(=O)Nc2ccccc2SC)cc1Cl	-188.0	31.4	2.9*	-1.33	0.7
CCOC(=O)c1sc2ncn(CC(=O)NCC3CCCO3)c(=O)c2c1C (stereo unspecified)	20.8	12.8	0.8	0.949	0.9
CC(C)c1nc2n[nH]c(N)c2c2c1CSC(C)(C)C2	17.9	-12.5	0.8	-0.0101	1.1
O=C(Cc1cscn1)c1ccc(O)cc1O	-16.3	-1.5	1.2	0.00833	1
CCN(CC)CCNCc1ccc(-c2ccc(Cl)cc2)o1	-12.7	15.6	1.1	1.15	0.8
COc1ccc(CNC(=O)Nc2cccc3ccccc23)cc1	-36.0	89.3*	1.4	-0.273	0.1
CCOC(=O)c1c(NC(=O)CSc2nnc(C)s2)sc2c1CCCCC2	55.1*	27.5	0.4	-3.89	0.7
COc1cc(C(=O)COC(=O)Cc2cnc3sccn23)cc(OC)c1OC	-13.4	9.4	1.1	0.873	0.9
CC(C)CCOc1ccc(C(=O)O)cc1	82.7*	82.7*	0.2	0.229	0.2
CC1(C)CC(=O)C2=C(C1)OC(N)=C(C#N)C2c1cccc(OC(=O)c2ccco2)c1 (stereo unspecified)	75.9*	-14.7	0.2	1.26	1.1
O=C(CN(c1ccccc1)S(=O)(=O)c1ccc(F)cc1)N1CCCCCC1	6.9	10.0	0.9	-0.042	0.9
COc1ccc(C(=O)Nc2nnc(-c3ccco3)s2)cc1	16.9	54.3*	0.8	-0.299	0.5
CCC(=O)N1CCN(C(=O)CC)C1c1ccccc1	-1.0	5.4	1	0.564	0.9
Cc1ccc(C(c2sc3nc(C)nn3c2O)N2CCN(c3ccccc3F)CC2)cc1 (stereo unspecified)	34.3	44.8	0.7	-5.54*	0.6
CC1=C(C(=O)Nc2ccc(F)cc2)C(c2cccc(C)c2)n2nc(CCCO)nc2N1 (stereo unspecified)	14.0	-4.5	0.9	-0.293	1

Assay outcomes (PubChem)
